# In paper PMC12215968:
# Key:
# [1] = target: Eukaryotic translation initiation factor 3 subunit C (UniProt Q99613); assay: cross-linking mass spectrometry
# [2] = target: Peptidyl-prolyl cis-trans isomerase A (UniProt P62937); assay: cross-linking mass spectrometry
# Thymosin beta-4 = Thymosin beta-4 (UniProt P62328); assay: cross-linking mass spectrometry
# [3] = target: 26S proteasome non-ATPase regulatory subunit 2 (UniProt Q13200); assay: cross-link between two proteins; cross-linking mass spectrometry
# [4] = target: Adenylyl cyclase-associated protein 1 (UniProt Q01518); assay: as above
# [5] = target: Elongation factor 1-alpha 2 (UniProt Q05639); assay: as above
# [6] = target: Heat shock protein HSP 90-beta (UniProt P08238); assay: as above
# [7] = target: Putative heat shock protein HSP 90-beta-3 (UniProt Q58FF7); assay: as above
# Histone H1.2 = Histone H1.2 (UniProt P16403); assay: as above
# Histone H2B type F-S = Histone H2B type F-S (UniProt P57053); assay: as above
# Junctophilin-2 = target: T1, Junctophilin-2 (UniProt Q9BR39); assay: as above
# T1 sequence: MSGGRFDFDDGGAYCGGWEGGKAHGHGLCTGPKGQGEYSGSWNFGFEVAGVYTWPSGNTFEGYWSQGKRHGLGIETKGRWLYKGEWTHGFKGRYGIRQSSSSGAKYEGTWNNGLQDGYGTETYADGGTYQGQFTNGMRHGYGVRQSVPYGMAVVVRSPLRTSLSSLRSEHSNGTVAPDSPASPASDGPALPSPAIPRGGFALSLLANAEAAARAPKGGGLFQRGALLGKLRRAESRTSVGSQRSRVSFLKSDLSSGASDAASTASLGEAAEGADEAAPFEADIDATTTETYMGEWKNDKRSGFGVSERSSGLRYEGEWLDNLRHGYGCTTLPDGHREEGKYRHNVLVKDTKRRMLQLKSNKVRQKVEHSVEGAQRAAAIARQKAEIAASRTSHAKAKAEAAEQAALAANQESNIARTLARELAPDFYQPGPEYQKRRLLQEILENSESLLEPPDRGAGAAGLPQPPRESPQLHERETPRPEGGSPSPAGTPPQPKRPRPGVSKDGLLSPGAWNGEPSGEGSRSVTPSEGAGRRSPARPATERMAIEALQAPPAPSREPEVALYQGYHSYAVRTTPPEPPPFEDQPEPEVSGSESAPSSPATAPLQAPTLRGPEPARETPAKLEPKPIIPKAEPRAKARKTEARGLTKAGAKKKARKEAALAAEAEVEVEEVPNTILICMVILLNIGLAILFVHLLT
# [8] = target: Large ribosomal subunit protein eL24 (UniProt P83731); assay: as above
# [9] = target: Ribosomal protein eL42-like (UniProt Q969Q0); assay: as above
# Thymosin beta-10 = Thymosin beta-10 (UniProt P63313); assay: as above
# [10] = target: Ubiquitin-conjugating enzyme E2 L3 (UniProt P68036); assay: as above
# [11] = target: Ubiquitin-like FUBI-ribosomal protein eS30 fusion protein (UniProt P62861); assay: as above
# [12] = target: Ubiquitin-ribosomal protein eS31 fusion protein (UniProt P62979); assay: as above
substance,measurement,setting,value
"Small ribosomal subunit protein uS15, P62277",listed as a hit,[1],yes
"Actin, cytoplasmic 1, P60709",listed as a hit,[2],yes
same,listed as a hit,Thymosin beta-4,yes
"26S proteasome regulatory subunit 8, P62195",listed as a hit,[3],yes
"Actin, alpha cardiac muscle 1, P68032",listed as a hit,[4],yes
"Large ribosomal subunit protein uL13, P40429",listed as a hit,[5],yes
O60361,listed as a hit,[6],yes
same,listed as a hit,[7],yes
"Non-histone chromosomal protein HMG-17, P05204",listed as a hit,Histone H1.2,yes
"Histone H2A type 1, P0C0S8",listed as a hit,Histone H2B type F-S,yes
"Histone H2B type 1-C/E/F/G/I, P62807",listed as a hit,Junctophilin-2,yes
"Large ribosomal subunit protein eL8, P62424",listed as a hit,[8],yes
"Large ribosomal subunit protein uL1, P62906",listed as a hit,[9],yes
"Actin, cytoplasmic 2, P63261",listed as a hit,Thymosin beta-10,yes
"Ubiquitin-ribosomal protein eS31 fusion protein, P62979",listed as a hit,[10],yes
"Elongation factor 2, P13639",listed as a hit,[11],yes
"Histone H2A type 1-D, P20671",listed as a hit,[12],yes
"Histone H2A type 1-B/E, P04908",listed as a hit,[12],yes
